Measured values reported in PubChem BioAssay AID1159580 (chemical genetic matrix, 2015).
Screen size: about 5,500 compounds; about 2,000 (36%) were called active. Inconclusive results (about 18%) are left out. No stated cut-off is given here; in the data, active means normalized growth mostly below about 0.91 (no sharp cut-off); inconclusive means no clear call, values can overlap the other calls; inactive means mostly above about 0.92. This is one part of the list.

Assay: chemical genetic growth profiling, strain panel (AID 1159580);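 further: tested at 20 µM; growth read once vehicle control cultures reached saturation at 30 °C; 1 = growth at the plate median or of vehicle wells; lower values mean less growth of the strain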
Settings: S. cerevisiae deletion strains, growth OD
[1] = locus YAL021C, strain ccr4, hits give low values
[2] = locus YAL026C, strain drs2, hits give low values
[3] = locus YAL030W, strain snc1, hits give low values
[4] = locus YBL061C, strain skt5, hits give low values
[5] = locus YBR009C, strain hhf1, hits give low values
[6] = locus YBR023C, strain chs3, hits give low values
[7] = locus YBR171W, strain sec66, hits give low values
[8] = locus YBR231C, strain swc5, hits give low values
[9] = locus YBR279W, strain paf1, hits give low values
[10] = locus YCL011C, strain gbp2, hits give low values
[11] = locus YCL016C, strain dcc1, hits give low values
[12] = locus YCL061C, strain MRC1, hits give low values
[13] = locus YCL069W, strain vba3, hits give low values
[14] = locus YCR088W, strain abp1, hits give low values
[15] = locus YDL005C, strain med2, hits give low values
[16] = locus YDL040C, strain nat1, hits give low values
[17] = locus YDR001C, strain nth1, hits give low values
[18] = locus YDR069C, strain doa4, hits give low values
[19] = locus YDR137W, strain rgp1, hits give low values
[20] = locus YDR159W, strain sac3, hits give low values
[21] = locus YDR297W, strain sur2, hits give low values
[22] = locus YDR334W, strain swr1, hits give low values
[23] = locus YDR335W, strain msn5, hits give low values
[24] = locus YDR392W, strain spt3, hits give low values
[25] = locus YEL003W, strain gim4, hits give low values
[26] = locus YEL037C, strain rad23, hits give low values
[27] = locus YEL061C, strain CIN8 (second series), hits give low values
[28] = locus YER015W, strain faa2, hits give low values
[29] = locus YER016W, strain bim1, hits give low values
[30] = locus YER111C, strain swi4, hits give low values
[31] = locus YER155C, strain BEM2 (second series), hits give low values
[32] = locus YFR010W, strain ubp6, hits give low values
[33] = locus YGL167C, strain pmr1, hits give low values
[34] = locus YGL173C, strain kem1, hits give low values
[35] = locus YGL227W, strain vid30, hits give low values
[36] = locus YGL240W, strain doc1, hits give low values
[37] = locus YGL253W, strain hxk2, hits give low values
[38] = locus YHR013C, strain ard1, hits give low values
[39] = locus YHR027C, strain rpn1, hits give low values
[40] = locus YHR030C, strain SLT2, hits give low values
[41] = locus YHR079C, strain IRE1, hits give low values
[42] = locus YHR142W, strain chs7, hits give low values
[43] = locus YJL092W, strain hpr5, hits give low values
[44] = locus YJL095W, strain BCK1 (second series), hits give low values
[45] = locus YJL095W, strain BCK1, hits give low values
[46] = locus YJL115W, strain asf1, hits give low values
[47] = locus YJL129C, strain trk1, hits give low values
[48] = locus YJL154C, strain vps35, hits give low values
[49] = locus YJL164C, strain tpk1, hits give low values
[50] = locus YJL166W, strain qcr8, hits give low values
[51] = locus YJR066W, strain TOR1, hits give low values
[52] = locus YKL160W, strain elf1, hits give low values
[53] = locus YKR026C, strain gcn3, hits give low values
[54] = locus YKR091W, strain srl3, hits give low values
[55] = locus YLL001W, strain dnm1, hits give low values
[56] = locus YLL026W, hits give low values
[57] = locus YLL041C, strain sdh2, hits give low values
[58] = locus YLR027C, strain aat2, hits give low values
[59] = locus YLR113W, strain HOG1, hits give low values
[60] = locus YLR221C, strain rsa3, hits give low values
[61] = locus YLR258W, strain gsy2, hits give low values
[62] = locus YLR262C, strain YPT6 (second series), hits give low values
[63] = locus YLR320W, strain mms22, hits give low values
[64] = locus YLR342W, strain FKS1, hits give low values
[65] = locus YLR357W, strain rsc2, hits give low values
[66] = locus YLR370C, strain arc18, hits give low values
[67] = locus YLR384C, strain iki3, hits give low values
[68] = locus YML120C, strain ndi1, hits give low values
[69] = locus YMR058W, strain fet3, hits give low values
[70] = locus YMR125W, strain sto1, hits give low values
[71] = locus YMR129W, hits give low values
[72] = locus YMR205C, strain PFK2, hits give low values
[73] = locus YMR231W, strain pep5, hits give low values
[74] = locus YNL071W, strain lat1, hits give low values
[75] = locus YNL183C, strain NPR1, hits give low values
[76] = locus YNL209W, strain ssb2, hits give low values
[77] = locus YNL248C, strain rpa49, hits give low values
[78] = locus YNL322C, strain KRE1 (second series), hits give low values
[79] = locus YNR049C, strain mso1, hits give low values
[80] = locus YOR001W, strain rrp6, hits give low values
[81] = locus YOR070C, strain gyp1, hits give low values
[82] = locus YOR080W, strain dia2, hits give low values
[83] = locus YOR083W, strain WHI5, hits give low values
[84] = locus YOR106W, strain vam3, hits give low values
[85] = locus YOR231W, strain MKK1, hits give low values
[86] = locus YOR265W, strain rbl2, hits give low values
[87] = locus YOR270C, strain vph1, hits give low values
[88] = locus YOR290C, strain snf2, hits give low values
[89] = locus YPL051W, strain arl3, hits give low values
[90] = locus YPL078C, strain atp4, hits give low values
[91] = locus YPL106C, strain sse1, hits give low values
[92] = locus YPL240C, strain hsp82, hits give low values
[93] = locus YPL256C, strain CLN2, hits give low values

Measured: normalized growth

C[C@H]1COC2=C1C(=O)C(=O)c1c2ccc2c1CCCC2(C)C
active: [1] 0.859 | [2] 0.583 | [3] 0.858 | [4] 0.725 | [5] 0.534 | [6] 0.783 | [7] 0.808 | [8] 0.675 | [9] 0.725 | [10] 0.65 | [11] 0.691 | [12] 0.668 | [13] 0.659 | [14] 0.866 | [15] 0.828 | [16] 0.9 | [17] 0.913 | [18] 0.868 | [19] 0.23 | [20] 0.301 | locus YDR195W, strain ref2 0.823 | [21] 0.75 | [22] 0.729 | [23] 0.658 | [24] 0.0851 | [25] 0.77 | [26] 0.883 | [27] 0.527 | [28] 0.845 | [29] 0.666 | [30] 0.478 | [31] 0.334 | [32] 0.871 | [34] 0.801 | [35] 0.546 | [36] 0.649 | [37] 0.545 | [38] 0.604 | [39] 0.872 | [40] 0.139 | [41] 0.25 | [42] 0.379 | [43] 0.871 | [44] 0.408 | [45] 0.31 | [46] 0.886 | [47] 0.22 | [48] 0.913 | [49] 0.69 | [50] 0.349 | [51] 0.701 | [52] 0.462 | [53] 0.853 | [54] 0.893 | [55] 0.819 | [56] 0.843 | [57] 0.901 | [58] 0.662 | [59] 0.208 | [60] 0.662 | [61] 0.723 | [62] 0.2 | [63] 0.613 | [64] 0.626 | [66] 0.806 | [67] 0.904 | [68] 0.371 | [69] 0.619 | [70] 0.476 | [71] 0.824 | [72] 0.531 | [73] 0.714 | [74] 0.18 | [75] 0.666 | [76] 0.817 | [77] 0.735 | [78] 0.801 | [79] 0.903 | [80] 0.608 | [81] 0.752 | [82] 0.912 | [83] 0.712 | [84] 0.581 | [85] 0.213 | [86] 0.895 | [87] 0.543 | [88] 0.775 | [89] 0.549 | [90] 0.453 | [91] 0.537 | [92] 0.761 | [93] 0.19
inactive: [33] 0.936 | [65] 0.934

Cc1coc2c1C(=O)C(=O)c1c-2ccc2c1CCCC2(C)C
active: [2] 0.869 | [5] 0.882 | [8] 0.815 | [11] 0.904 | [12] 0.91 | [19] 0.439 | [20] 0.582 | [24] 0.196 | [25] 0.903 | [27] 0.905 | [31] 0.592 | [36] 0.801 | [37] 0.828 | [38] 0.815 | [40] 0.81 | [42] 0.868 | [45] 0.855 | [47] 0.738 | [52] 0.886 | [55] 0.886 | [58] 0.911 | [59] 0.821 | [60] 0.873 | [62] 0.485 | [63] 0.79 | [64] 0.904 | [68] 0.905 | [72] 0.735 | [74] 0.766 | [75] 0.82 | [81] 0.911 | [84] 0.852 | [89] 0.913 | [90] 0.853
inactive: [1] 0.912 | [3] 0.936 | [4] 0.968 | [6] 0.951 | [7] 0.916 | [9] 0.944 | [10] 0.913 | [13] 0.95 | [14] 0.955 | [15] 0.945 | [16] 0.948 | [17] 0.949 | [18] 0.925 | locus YDR195W, strain ref2 0.989 | [21] 0.951 | [22] 0.923 | [23] 0.929 | [26] 0.947 | [28] 0.951 | [29] 0.926 | [30] 0.953 | [32] 0.902 | [33] 0.946 | [34] 0.97 | [35] 0.962 | [39] 0.957 | [41] 0.859 | [43] 0.94 | [44] 0.925 | [46] 0.953 | [48] 0.957 | [49] 0.927 | [50] 0.94 | locus YJL187C, strain SWE1, hits give low values 0.965 | [51] 0.835 | [53] 0.943 | [54] 0.946 | [56] 0.936 | [57] 0.958 | [61] 0.964 | [65] 1.07 | [66] 0.927 | [67] 0.96 | [69] 0.913 | [70] 0.975 | [71] 0.938 | [73] 0.953 | [76] 0.954 | [77] 1.03 | [78] 0.949 | [79] 0.954 | [80] 0.927 | [82] 0.949 | [83] 0.928 | [85] 0.867 | [86] 0.948 | [87] 0.809 | [88] 0.958 | [91] 0.852 | [92] 0.944 | [93] 0.894
